Results filed as inconclusive are left out. The source made the active and inactive calls. Unless noted, calls come from the whole dose curve; as a rule, active = well fitted curve in the direction sought with a large enough effect; inconclusive = small, poorly fitted or top-dose-only effect, or another doubt; inactive = no such curve, though single readings can be large; an effect the other way counts as inactive or inconclusive.
How the values were obtained:
[1] = target: Lysosomal acid glucosylceramidase (Homo sapiens) (UniProt P04062); assay: Glucocerebrosidase-p2 (AID 348; in the data active = potency below about 10 µM; note: potency is the fitted concentration of half-maximal effect); details: purified GBA, blue fluorogenic substrate, 40 min
Chain of Lysosomal acid glucosylceramidase (Homo sapiens) (P04062 whole entry, looked up): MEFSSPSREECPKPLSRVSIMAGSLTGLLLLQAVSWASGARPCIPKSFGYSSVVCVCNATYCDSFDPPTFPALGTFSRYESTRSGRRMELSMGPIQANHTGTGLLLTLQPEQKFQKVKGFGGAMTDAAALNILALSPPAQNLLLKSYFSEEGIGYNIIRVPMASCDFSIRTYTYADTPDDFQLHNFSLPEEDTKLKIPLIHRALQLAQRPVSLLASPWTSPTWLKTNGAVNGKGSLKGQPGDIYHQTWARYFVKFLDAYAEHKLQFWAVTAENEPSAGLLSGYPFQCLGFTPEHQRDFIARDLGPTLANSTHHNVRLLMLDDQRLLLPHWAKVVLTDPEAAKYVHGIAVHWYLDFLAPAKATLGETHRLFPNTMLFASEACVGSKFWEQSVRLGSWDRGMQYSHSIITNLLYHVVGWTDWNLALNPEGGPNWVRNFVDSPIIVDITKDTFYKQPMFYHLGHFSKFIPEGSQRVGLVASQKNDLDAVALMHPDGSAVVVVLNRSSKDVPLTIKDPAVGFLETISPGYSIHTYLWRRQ
In short: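 Compounds titrated from 0.6 nM upwards against 0.2 nM enzyme in pH 5.9 citric acid/KH2PO4, taurocholate, tween-20; blue fluorogenic substrate 80 uM, 40 min room temperature, stopped and read Ex 365/Em 440 for AC50.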

[2] = AP1 Signaling Pathway (AID 357; active = well fitted curve in either direction with a large enough effect, not every such curve was filed as active;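 note: ME-180 reporter cells stimulated with EGF at its EC50 level; % is set by controls: 0 for no effect and ±100 for the full control effect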); details: ME-180 AP-1-bla reporter, EGF-induced, beta-lactamase ratio, 5 h; at 7.69 µM (top of the series) unless noted
In short: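 Beta-lactamase reporter under AP-1 response element, ME-180 background. Stimulus: EC50 EGF. Compound exposure 5 h, 37 °C. Detection: CCF4, 2.5 h RT, 460/530 nm. Values: AC50 from titration.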

[3] = NFAT Signaling Pathway (AID 444; active = well fitted curve in either direction with a large enough effect, not every such curve was filed as active;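 note: carbachol stimulus at about its EC50 of 1 µM final; % is set by controls: 0 for no effect and ±100 for the full control effect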); details: Jurkat NFAT-bla M1, carbachol, beta-lactamase ratio, 5 h; at 7.69 µM (top of the series) unless noted
In short: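 Jurkat cells carrying an NFAT-driven β-lactamase reporter and co-transfected muscarinic M1 receptor were treated with compound plus carbachol (1 uM final, an EC50 level) for 5 h at 37 °C. CCF4 loading followed for 1 h at RT; 460/530 nm ratio gave %activity.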

[4] = Stat Signaling Pathway (AID 446; active = well fitted curve in either direction with a large enough effect, not every such curve was filed as active;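 note: ME-180 cervical cancer cells given 40 pM IL-6 alongside compound; SIE-controlled beta-lactamase reporter measured as 460/530 nm FRET emission ratio; % is set by controls: 0 for no effect and ±100 for the full control effect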); details: ME-180 SIE beta-lactamase reporter, IL-6 stimulated, 5 h; at 7.69 µM (top of the series) unless noted
In short: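 Reporter line: ME-180 cervical carcinoma, SIE-beta-lactamase. Treatment: compound with 40 pM IL-6, 5 hrs, 37 C, in low-serum OPTI-MEM with 10 mM HEPES pH 7.3. Detection: 460/530 nm fluorescence.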

[5] = target: Glucocorticoid receptor (Homo sapiens) (UniProt P04150); assay: GR-GFP Redistribution (AID 450;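 active = compounds whose dose series gives a full or clear partial fitted curve of increased nuclear translocation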; note: potency is the fitted concentration of half-maximal effect); details: U2OS GR-GFP nuclear translocation, laser cytometry, 2 h
Chain of Glucocorticoid receptor (Homo sapiens) (P04150 whole entry, looked up, the tested form may be a part): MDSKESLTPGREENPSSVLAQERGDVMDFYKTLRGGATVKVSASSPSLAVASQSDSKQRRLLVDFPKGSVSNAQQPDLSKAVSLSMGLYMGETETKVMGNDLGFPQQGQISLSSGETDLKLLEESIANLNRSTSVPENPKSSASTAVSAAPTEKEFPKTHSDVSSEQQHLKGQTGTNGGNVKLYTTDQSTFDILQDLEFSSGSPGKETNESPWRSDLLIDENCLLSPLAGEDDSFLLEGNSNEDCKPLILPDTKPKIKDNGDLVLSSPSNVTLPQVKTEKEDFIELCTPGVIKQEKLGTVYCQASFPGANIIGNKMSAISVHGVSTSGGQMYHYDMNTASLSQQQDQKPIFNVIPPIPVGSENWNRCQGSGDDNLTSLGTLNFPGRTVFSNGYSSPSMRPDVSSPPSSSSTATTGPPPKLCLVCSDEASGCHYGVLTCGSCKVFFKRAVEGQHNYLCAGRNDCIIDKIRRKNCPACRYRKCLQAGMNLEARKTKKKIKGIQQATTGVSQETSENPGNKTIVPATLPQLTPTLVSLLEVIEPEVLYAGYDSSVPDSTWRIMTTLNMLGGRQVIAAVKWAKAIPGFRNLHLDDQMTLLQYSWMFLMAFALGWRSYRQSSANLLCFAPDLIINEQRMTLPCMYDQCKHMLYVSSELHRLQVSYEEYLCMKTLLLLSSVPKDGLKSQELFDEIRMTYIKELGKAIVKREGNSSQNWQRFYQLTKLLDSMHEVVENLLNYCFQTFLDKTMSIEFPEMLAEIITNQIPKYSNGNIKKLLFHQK

[6] = target: Glucocorticoid receptor (Homo sapiens) (UniProt P04150); assay: GR-EFC Redistribution (AID 451; calls by dose curve; note: potency is the fitted concentration of half-maximal effect); details: CHO-K1 GR-EFC translocation, beta-gal luminescence, 2 h
In short: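 CHO-K1 cells stably expressing nuclear-localized β-gal enzyme acceptor and GR fused C-terminally to the enzyme donor fragment; ligand-driven nuclear translocation restores β-gal by complementation. Compounds titrated up to 46 uM final, 2 h at 37 °C; luminescence read.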

[7] = target: Mitogen-activated protein kinase 10 (Mus musculus) (UniProt Q61831); assay: JNK3 AlphaScreen Assay (AID 530; active = well fitted curve in either direction with a large enough effect, not every such curve was filed as active;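 note: kinase came from lysate of stimulated human HepG2 cells; signal reports phosphorylation of biotinylated GST-cJun 1-79 at Ser73 with 10 µM ATP; % is set by controls: 0 for no effect and ±100 for the full control effect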); details: JNK3 lysate, c-Jun phosphorylation; series mostly up to 57.1 µM
In short: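 Inhibitors reduce antibody binding to phosphorylated biotin-cJun, lowering AlphaScreen luminescence. Lysates from HepG2 cells pre-activated by IL-1beta plus TNF-alpha supplied JNK3; compounds were titrated.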

[8] = target: 3',5'-cyclic-AMP phosphodiesterase 4B (Homo sapiens) (UniProt Q07343); assay: qHTS Assay for Inhibitors of PDE-IV (AID 607; active = well fitted activation curve with a large enough effect in the main read-out, with a control signal flat, not every such curve was filed as active; note: % of control where 0% means no effect); details: HEK293 ACTOne CNG channel cells, membrane potential fluorescence; series mostly up to 22.9 µM
Chain of 3',5'-cyclic-AMP phosphodiesterase 4B (Homo sapiens) (Q07343 whole entry, looked up): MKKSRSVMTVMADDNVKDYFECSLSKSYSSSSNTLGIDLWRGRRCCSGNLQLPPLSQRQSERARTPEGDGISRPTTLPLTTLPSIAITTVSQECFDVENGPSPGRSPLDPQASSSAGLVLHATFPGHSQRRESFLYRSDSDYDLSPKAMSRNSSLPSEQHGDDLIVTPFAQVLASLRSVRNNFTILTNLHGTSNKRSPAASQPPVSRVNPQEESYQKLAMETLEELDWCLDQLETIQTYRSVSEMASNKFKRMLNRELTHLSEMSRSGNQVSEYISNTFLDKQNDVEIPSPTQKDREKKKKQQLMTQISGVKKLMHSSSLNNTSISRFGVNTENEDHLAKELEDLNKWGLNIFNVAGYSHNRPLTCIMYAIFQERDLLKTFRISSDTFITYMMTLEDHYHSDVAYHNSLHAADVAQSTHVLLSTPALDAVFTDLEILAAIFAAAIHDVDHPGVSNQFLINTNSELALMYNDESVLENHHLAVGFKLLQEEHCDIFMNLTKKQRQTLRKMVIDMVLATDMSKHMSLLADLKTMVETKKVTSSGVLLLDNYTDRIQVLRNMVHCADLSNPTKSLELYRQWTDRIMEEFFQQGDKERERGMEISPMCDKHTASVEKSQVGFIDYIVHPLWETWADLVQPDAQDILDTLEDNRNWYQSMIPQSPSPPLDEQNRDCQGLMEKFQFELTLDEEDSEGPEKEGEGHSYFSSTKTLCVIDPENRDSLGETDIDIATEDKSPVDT
In short: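 Cell-based read-out of cAMP via a modified cyclic nucleotide-gated channel and membrane potential dye (535/590 nm) in HEK293 cells expressing PDE4 endogenously. Compounds tested up to 22.9 uM final; 100 uM RO 20-1724 reference.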

[9] = qHTS Assay for Identification of Small Molecule Agonists for Hypoxia Response Element Signaling Pathway (AID 914; active = well fitted activation curve with a large enough effect in the signal ratio, with a control signal flat, not every such curve was filed as active; the % refers to the signal ratio; note: % of control where 0% means no effect); details: ME-180 (cervical carcinoma) HRE-bla reporter, beta-lactamase ratio, CoCl2, 17 h; activation: active compounds read high
In short: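 HRE-bla ME-180 cells with beta-lactamase reporter under hypoxia response element, compounds with EC50 CoCl2 for 17 hours at 37 C. CCF4 substrate, 460nm/530nm emission ratio gave %Activity; AC50 from titration series.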

[10] = target: Dual specificity protein kinase CLK4 (Homo sapiens) (UniProt Q9HAZ1); assay: qHTS Assay for Inhibitors of CDC-like Kinase 4 (Kinase-Glo Assay) (AID 1770); details: recombinant Clk4, Kinase-Glo ATP depletion luminescence; series mostly up to 66.7 µM; note: % is set by controls: 0 for no effect and ±100 for the full control effect; nearly all actives have a fitted effect of over 65% in size
Chain of Dual specificity protein kinase CLK4 (Homo sapiens) (Q9HAZ1 whole entry, looked up): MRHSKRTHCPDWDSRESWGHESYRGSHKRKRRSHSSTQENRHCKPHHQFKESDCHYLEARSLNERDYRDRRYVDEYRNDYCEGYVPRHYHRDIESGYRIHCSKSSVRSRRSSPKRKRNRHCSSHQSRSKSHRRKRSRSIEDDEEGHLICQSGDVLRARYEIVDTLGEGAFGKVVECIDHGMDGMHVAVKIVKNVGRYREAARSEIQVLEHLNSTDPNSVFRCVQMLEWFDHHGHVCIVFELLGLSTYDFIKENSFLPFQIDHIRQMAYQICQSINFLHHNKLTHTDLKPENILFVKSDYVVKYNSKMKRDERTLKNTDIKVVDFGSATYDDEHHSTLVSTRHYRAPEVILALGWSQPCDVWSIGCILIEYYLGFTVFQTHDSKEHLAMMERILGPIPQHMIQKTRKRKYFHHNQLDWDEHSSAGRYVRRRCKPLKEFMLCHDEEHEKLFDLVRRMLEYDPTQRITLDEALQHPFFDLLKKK
In short: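 Clk4 25 nM, RS peptide 100 uM, ATP 1 uM, pH 7.5 Tris, 10 mM MgCl2, 2.5 mM DTT; 4.5 h RT; ATP depletion read by Kinase-Glo luminescence.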

[11] = target: Dual specificity protein kinase CLK4 (Homo sapiens) (UniProt Q9HAZ1); assay: qHTS Assay for Inhibitors of CDC-like Kinase 4 (ADP-Glo Assay) (AID 1771); details: recombinant CLK4, ADP-Glo luminescence; series mostly up to 80 µM; note: % is set by controls: 0 for no effect and ±100 for the full control effect; nearly all actives have a fitted effect of over 70% in size
In short: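 25 nM Clk4 with 100 uM RS repeat peptide and 1 uM ATP (final) in buffer with 2 mM MgCl2, 0.5 mM EGTA, 2.5 mM DTT, 0.01% Triton X-100; 1 h at room temperature; ADP-Glo luminescence for ADP formed.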

[12] = target: Dual specificity protein kinase CLK4 (Homo sapiens) (UniProt Q9HAZ1); assay: qHTS Assay for Inhibitors of CDC-like Kinase 4 (ADP-FP Assay) (AID 1795); details: Transcreener ADP fluorescence polarization; series mostly up to 50 µM;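 note: recombinant human CLK4 phosphorylating RS repeat peptide at 1 µM ATP; % is set by controls: 0 for no effect and ±100 for the full control effect; nearly all actives have a fitted effect of over 60% in size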
In short: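 Kinase activity was followed as ADP output, converted from fluorescence polarization with a calibration curve. Reactions ran one hour at low ATP (1 uM) with RS peptide substrate.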

[13] = target: Ubiquitin carboxyl-terminal hydrolase 1 (Homo sapiens) (UniProt O94782); assay: Inhibitors of USP1/UAF1: Pilot qHTS (AID 504865); details: purified USP1/UAF1, Ub-rhodamine cleavage fluorescence; series mostly up to 54.9 µM;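 note: rhodamine fluorescence freed from ubiquitin-rhodamine substrate followed over time; top concentration of the series differs between compounds; % is set by controls: 0 for no effect and ±100 for the full control effect; nearly all actives have a fitted effect of over 35% in size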
Chain of Ubiquitin carboxyl-terminal hydrolase 1 (Homo sapiens) (O94782 whole entry, looked up): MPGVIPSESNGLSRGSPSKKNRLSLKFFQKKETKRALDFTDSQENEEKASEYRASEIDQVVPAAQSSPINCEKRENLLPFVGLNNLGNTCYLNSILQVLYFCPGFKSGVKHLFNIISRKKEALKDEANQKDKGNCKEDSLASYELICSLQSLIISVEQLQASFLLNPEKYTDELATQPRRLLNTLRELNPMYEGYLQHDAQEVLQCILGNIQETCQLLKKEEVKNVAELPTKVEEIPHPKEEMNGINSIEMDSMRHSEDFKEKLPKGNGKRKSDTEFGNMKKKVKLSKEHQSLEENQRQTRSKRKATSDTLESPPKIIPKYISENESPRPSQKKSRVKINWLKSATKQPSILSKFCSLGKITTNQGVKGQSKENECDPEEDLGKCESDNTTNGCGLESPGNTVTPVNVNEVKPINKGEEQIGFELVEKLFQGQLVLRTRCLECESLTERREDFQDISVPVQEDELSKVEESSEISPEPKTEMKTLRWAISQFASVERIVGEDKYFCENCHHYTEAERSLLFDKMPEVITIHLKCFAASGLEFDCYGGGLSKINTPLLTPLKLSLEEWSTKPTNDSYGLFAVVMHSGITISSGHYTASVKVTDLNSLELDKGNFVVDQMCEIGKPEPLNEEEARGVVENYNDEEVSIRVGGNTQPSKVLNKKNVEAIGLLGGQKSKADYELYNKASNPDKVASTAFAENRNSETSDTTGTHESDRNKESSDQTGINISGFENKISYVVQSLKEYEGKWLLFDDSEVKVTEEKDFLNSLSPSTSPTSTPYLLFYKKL
In short: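 Enzyme-free wells gave the negative control, while test wells held 1nM USP1/UAF1 preincubated with compound for 15 min at room temperature. Ub-Rho at 150nM final started the reaction, and fluorescence at 480/540 nm was recorded kinetically.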

[14] = Primary qHTS for small molecule stabilizers of the endoplasmic reticulum resident proteome: Secreted ER Calcium Modulated Protein (SERCaMP) assay (AID 1508630); details: SH-SY5Y GLuc-SERCaMP (Gaussia luciferase released on ER calcium loss) secretion, thapsigargin, luminescence; series mostly up to 38.4 µM; note: % is set by controls: 0 for no effect and ±100 for the full control effect
In short: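 GLuc-SERCaMP-expressing SH-SY5Y cells, pretreated 16 h with compound, are challenged with thapsigargin to empty ER calcium stores; after 4 h, coelenterazine is added directly to the medium and luminescence is imaged.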

[15] = target: Cytochrome P450 3A4 (Homo sapiens) (UniProt P08684); assay: qHTS Assay for Activators of Cytochrome P450 3A4 (AID 885); details: recombinant CYP3A4, Luciferin-PPXE luminescence, 60 min; series mostly up to 57.1 µM; note: nearly all actives have a fitted effect of over 65% in size
Chain of Cytochrome P450 3A4 (Homo sapiens) (P08684 whole entry, looked up): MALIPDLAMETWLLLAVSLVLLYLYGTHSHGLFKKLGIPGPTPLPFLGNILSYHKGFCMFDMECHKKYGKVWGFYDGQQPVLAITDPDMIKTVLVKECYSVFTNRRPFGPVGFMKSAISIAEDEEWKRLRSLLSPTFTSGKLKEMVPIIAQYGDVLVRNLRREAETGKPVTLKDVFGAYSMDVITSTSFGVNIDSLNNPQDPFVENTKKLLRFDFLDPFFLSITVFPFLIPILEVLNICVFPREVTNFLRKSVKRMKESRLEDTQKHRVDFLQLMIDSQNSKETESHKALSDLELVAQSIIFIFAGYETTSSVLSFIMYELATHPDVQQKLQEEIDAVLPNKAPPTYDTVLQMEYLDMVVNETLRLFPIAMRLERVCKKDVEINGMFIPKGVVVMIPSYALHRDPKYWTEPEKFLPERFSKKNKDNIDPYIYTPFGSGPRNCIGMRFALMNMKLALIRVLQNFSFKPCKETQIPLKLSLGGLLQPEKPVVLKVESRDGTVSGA
In short: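 Signal was normalized against complete inhibition by 57 uM ketoconazole. The reaction used 20nM CYP3A4 with 25uM Luciferin-PPXE, 10-min compound preincubation and a 60-min NADPH-supported step at RT.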

COc1ccc(-n2c(=O)c(-c3ccccc3)nc3cnc(N4CCOCC4)nc32)cc1
inactive: Potency [1] > 11.4 µM | activity change, negative = inhibition [2] 5.32% | activity change, negative = inhibition [3] 6.27% | activity, negative = inhibition [4] 6.26% | Potency [5] > 9.22 µM | Potency [6] > 46 µM | Potency [7] | Potency [8] | activation [9] -1.88% | Potency [10] | Potency [11] | Potency [12] | Potency [13] | outcome [14]

CC(=O)NCCNc1ncncc1-c1ccccc1CN(C)C
inactive: Potency [1] > 11.4 µM | activity change, negative = inhibition [2] 1.84% | activity change, negative = inhibition [3] -2.17% | activity, negative = inhibition [4] 0.764% | Potency [5] > 46 µM | Potency [6] > 46 µM | Potency [7] | Potency [8] | Potency [15] | Potency [10] | Potency [11] | Potency [12] | Potency [13] | outcome [14]

COc1ccc(-n2c(=O)c(-c3cccs3)nc3cnc(Nc4ccccc4)nc32)cc1
inactive: Potency [1] > 11.4 µM | activity change, negative = inhibition [2] -7.98% | activity, negative = inhibition [4] -8.99% | Potency [5] > 9.22 µM | Potency [6] > 46 µM | Potency [7] | Potency [8] | Potency [10] | Potency [11] | Potency [12] | Potency [13] | outcome [14]

FC(F)(F)c1ccccc1-c1cncnc1NCc1ccccc1
inactive: Potency [1] > 11.4 µM | activity change, negative = inhibition [2] -12.5% | activity change, negative = inhibition [3] -25.7% | activity, negative = inhibition [4] 8.04% | Potency [6] > 46 µM | Potency [7] | Potency [10] | Potency [11] | Potency [12] | Potency [13] | outcome [14]

CN(C)c1ncc2nc(-c3cccs3)c(=O)n(Cc3cccs3)c2n1
inactive: Potency [1] > 11.4 µM | activity change, negative = inhibition [2] 21.5% | Potency [5] > 9.22 µM | Potency [6] > 46 µM | Potency [7] | Potency [8] | Potency [15] | Potency [10] | Potency [11] | Potency [12] | Potency [13] | outcome [14]

COc1ccc(-c2nc3cnc(N4CCOCC4)nc3n(Cc3cccc(OC)c3)c2=O)cc1
inactive: Potency [1] > 11.4 µM | activity change, negative = inhibition [2] 18.4% | activity change, negative = inhibition [3] 18.6% | Potency [5] > 9.22 µM | Potency [6] > 46 µM | Potency [7] | Potency [8] | Potency [10] | Potency [11] | Potency [12] | Potency [13] | outcome [14]

O=c1c(CCc2ccccc2)nc2cnc(N3CCOCC3)nc2n1C1CC1
inactive: Potency [1] > 11.4 µM | activity change, negative = inhibition [2] -19.2% | activity change, negative = inhibition [3] 4.06% | activity, negative = inhibition [4] 3.71% | Potency [6] > 46 µM | Potency [7] | Potency [10] | Potency [11] | Potency [12] | Potency [13] | outcome [14]
